The structures appear in SMILES notation. The whole screen tested about 16,000 compounds, of which about 5,700 (36%) were called active. Inconclusive results (about 24%) are left out. The call rests on the fitted dose curve; in most records, active means well fitted curve in the direction sought with a large enough effect; inconclusive means small, poorly fitted or top-dose-only effect, or effect the other way; inactive means no such curve, though single readings can be large or run the other way. This is one part of the list. Square brackets hold non-standard residues; d marks the D form. Peptide text beside a SMILES is read from it. * marks the point of attachment. ξ: configuration not given here. Cbz = O=C(OCc1ccccc1)*; OBn = c1ccc(CO*)cc1; ξP = O=C(O)C1CCCN1
On the % scale 0 is the no-effect control and ±100 the full control effect.

Chain of Cytochrome P450 1A2 (Homo sapiens) (P05177 whole entry, looked up): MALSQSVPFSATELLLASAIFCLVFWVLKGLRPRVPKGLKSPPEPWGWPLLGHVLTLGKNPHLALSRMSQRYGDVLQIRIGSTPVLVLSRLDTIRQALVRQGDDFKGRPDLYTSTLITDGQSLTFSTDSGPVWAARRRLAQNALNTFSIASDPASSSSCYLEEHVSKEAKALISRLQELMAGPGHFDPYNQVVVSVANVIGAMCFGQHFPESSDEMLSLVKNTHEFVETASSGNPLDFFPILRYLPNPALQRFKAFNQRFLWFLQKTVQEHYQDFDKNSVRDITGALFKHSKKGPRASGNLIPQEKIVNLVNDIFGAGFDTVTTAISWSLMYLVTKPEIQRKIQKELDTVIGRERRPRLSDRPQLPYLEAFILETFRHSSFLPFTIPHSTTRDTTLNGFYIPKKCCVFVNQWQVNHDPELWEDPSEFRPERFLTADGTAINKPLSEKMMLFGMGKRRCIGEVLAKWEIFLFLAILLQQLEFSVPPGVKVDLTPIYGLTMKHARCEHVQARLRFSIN

This experiment has as its target Cytochrome P450 1A2 (Homo sapiens) (UniProt P05177). The experiment is described as follows: Cytochrome panel assay with activity outcomes. Particulars: recombinant CYP, pro-luciferin dealkylation, luminescence, p450-cyp1a2; series mostly up to 57.1 µM.
With `Clc1ccc(COC(Cn2ccnc2)c2ccc(Cl)cc2Cl)c(Cl)c1` (stereo not given), the half-maximal activity concentration (AC50) (as a rule, the concentration giving half of the maximal activity seen) is 1.26 µM (active).
Consider `CCOC(=O)CCN1C(=O)[C@H]2[C@H]3[C@H](O)[C@H](O)C/C(=N/OC/C=C(\C)CCC=C(C)C)[C@@H]3CC[C@@H]2C1=O`, for which the activity, negative = inhibition was -2.33% [at 11.4 µM] (inactive).
For `CCCNC(=O)OC[C@@H]1O[C@H](CCO/N=C(\C)CCN2CCc3nc(-c4ccccc4)c(-c4ccccc4)cc3C2)C=C[C@@H]1Oc1ccc(OC)cc1`, the activity, negative = inhibition was -4.45% [at 11.4 µM] (inactive).
In the case of `CCOc1cc(CNCCO)cc(Br)c1OCc1ccccc1Cl`, the AC50 was 0.158 µM (active).
Same read-out and setting: then `Cc1ccc(CNC(=O)COC(=O)c2cnccn2)cc1`, with 10 µM (active); and `Cc1ccc(-c2ccc(CCC(=O)O)n2CC2CCCO2)cc1` (stereo not given), with “inactive”.
`C[C@@H]1O[C@@H](n2cc(F)c(=O)[nH]c2=O)[C@H](O)[C@@H]1O`: the AC50 entry was “inactive”.
Same read-out and setting: then `O=C1c2cccc3c(Cl)ccc(c23)C(=O)N1O`, with 3.16 µM (active); and `COc1ccccc1CNC(=O)C1CCN(S(=O)(=O)N2CC(C)CC(C)C2)CC1` (stereo not given), with “inactive”.
The same measure, in the same setting: then `O=C(C1CCN(S(=O)(=O)c2cccc3nsnc23)CC1)N1CCN(c2ccccc2F)CC1`, with “inactive”; and `COc1ccccc1CNc1ncncc1-c1cccc(C#N)c1`, with 10 µM (active); and `CC(C)C[C@H]1C(=O)N2CCC[C@@H]2[C@]2(O)O[C@](NC(=O)[C@H]3C=C4c5cccc6[nH]c(Br)c(c56)C[C@H]4N(C)C3)(C(C)C)C(=O)N12`, with “inactive”.
Same read-out and setting: then `Cc1nn2c3c(cnc2c1-c1ccccc1)C(=O)CC(c1ccccc1)C3` (stereo not given), with 3.16 µM (active).
As for `CNC(=S)N1N=C(c2ccc(OC)cc2)CC1c1ccc(N(C)C)cc1` (stereo not given), the AC50 was 10 µM (active).
Still for that read-out and setting: then `COc1ccc2c(c1)Cc1cc(N=[N+]([O-])c3ccc4c(c3)Cc3cc(OC)ccc3-4)ccc1-2`, with 1.58 µM (active); and `CCCNC1CCS(=O)(=O)C1` (stereo not given), with “inactive”.
Still for that read-out and setting: then `O=C(NN1C(=O)c2ccccc2C1=O)C1CCCCC1`, with “inactive”; and `Cc1cccc(C)c1NC(=O)N1CCC(N2CCCCC2)CC1`, with “inactive”.
The same measure, in the same setting: then `COc1ccccc1-c1c(C(F)(F)F)oc2cc(OC(=O)c3cccc([N+](=O)[O-])c3C)ccc2c1=O`, with “inactive”; and `CNC(C)c1cc(OC)ccc1OC` (stereo not given), with “inactive”; and `Cc1ccc(NC(=O)c2sc3ccccc3c2Cl)nc1`, with 2.51 µM (active).
Consider `COc1cccc(Cn2c(=O)c(-c3cc(F)cc(F)c3)nc3cnc(N(C)C)nc32)c1`, for which the AC50 result is “inactive”.
Still for that read-out and setting: then `CCOC(=O)C[n+]1c(C)sc2ccc(OC)cc21`, with 14.1 µM (active); and `CCC1OC23CCCCC2C(C#N)(C(=N)O3)C1(C#N)C#N` (stereo not given), with “inactive”.
Still for that read-out and setting: then `CCC(=O)N(C)/C=C1\Sc2ccccc2C1=O`, with 3.16 µM (active); and `COc1ccc2[nH]cc(CCNc3ccnc(-c4ccoc4)n3)c2c1`, with 0.501 µM (active); and `CC(C)(C)c1ccc(OC(=O)Cn2c(C(F)(F)F)nc3ccccc32)cc1`, with “inactive”.
On the same count and under the same terms, then `Cc1ccc(-c2nn3c(C)nnc3c3ccccc23)cc1S(=O)(=O)NCc1ccccc1`, with “inactive”.
In the case of `O=C(NCc1cccnc1)/C(=C/c1ccc(-c2cccc(Cl)c2)o1)S(=O)(=O)c1ccccc1`, the AC50 was 25.1 µM (active).
The same measure, in the same setting: then `COc1ccc(-c2nn(-c3ccccc3)cc2/C=N/NC(=O)c2ccc3c(c2)OCO3)cc1`, with “inactive”; and `COCCn1c(=O)c(-c2ccccc2)nc2cnc(Nc3ccccc3)nc21`, with 5.01 µM (active).
With `O=C(O)NCC1CCCCC1` (tested in a mixture with another compound), the activity, negative = inhibition is -10.2% [at 11.4 µM] (inactive).
Regarding `CC1CN(C(=O)c2cc3c(s2)CCC3)CC(C)O1` (stereo not given), the AC50 was 12.6 µM (active).
On the same count and under the same terms, then `Cc1ccc(NC(=O)/C(=C\c2cccc([N+](=O)[O-])c2)NC(=O)c2cccs2)cc1`, with “inactive”.
With `CC(C)[C@H](CO)Nc1nc(Nc2cc(N)cc(Cl)c2)c2ncn(C(C)C)c2n1`, the concentration at half-maximal activity (AC50) is 0.501 µM (active).
The same measure, in the same setting: then `O=C(CSc1nc2ccccc2c(=O)n1CCCC(=O)N1CCCC1)NCc1ccco1`, with “inactive”; and `COc1ccc(N2C(=O)NC(NC(=O)c3ccncc3)(C(F)(F)F)C2=O)cc1` (stereo not given), with “inactive”.
Still for that read-out and setting: then `Cc1ccc(C)c(-c2nn(-c3cc(N4CCN(CCO)CC4)ccc3[N+](=O)[O-])c(=O)c3ccccc23)c1`, with “inactive”; and `COc1ccc(/C=C2\SC(=O)N(CCNC(=O)C3CC(=O)N(c4ccccc4)C3)C2=O)cc1` (stereo not given), with “inactive”.
On the same count and under the same terms, then `CCOc1cc(NC(=S)Nc2cccc(C)c2)c(OCC)cc1NC(=O)CC(C)C`, with 5.01 µM (active).
As to `CON1C(=O)C(=O)N(OC)C(C)(C)C1C` (stereo not given), the AC50 entry was “inactive”.
In the case of `Cn1c(=O)c2nc(-c3ccccc3)oc2c2ccccc21`, the half-maximal activity concentration (AC50) was 0.398 µM (active).
The same measure, in the same setting: then `COCCNC(=O)C1CC(c2cccc(OC)c2)=NO1` (stereo not given), with “inactive”; and `CCOc1ccc(NC(=O)N2CCC(c3ccc(C)cc3)C2)cc1` (stereo not given), with “inactive”; and `O=C1Cc2c([nH]c3ccc(Br)cc23)-c2ccccc2N1`, with 0.158 µM (active).
Still for that read-out and setting: then `O=C(Nc1ccccc1)N1CC2(CCN(C(=O)c3ccco3)CC2)C1`, with “inactive”; and `COc1cccc2cc(NC(=O)C3CCCCC3)c(=O)oc12`, with 1.26 µM (active).
Same read-out and setting: then `CCN(/C=N/c1sc2c(c1C#N)CCCCC2)CC`, with 2.51 µM (active); and `COc1ccc(Sc2ccc(NC(=O)c3ccccc3Cl)cc2C#N)cc1`, with “inactive”.
With `O=C(O)C1(Nc2ccc(Cl)cc2)CCCC1`, the activity, negative = inhibition was -2.69% [at 11.4 µM] (inactive).
For `O=C(OC1CCN(c2ccc([N+](=O)[O-])cc2)CC1)c1ccccc1`, the AC50 result is “inactive”.
On the same count and under the same terms, then `Nc1nonc1-c1noc(CCCN2C(=O)c3ccccc3C2=O)n1`, with 14.1 µM (active); and `Cn1ncc(Cl)c1C(=O)Nc1cccnc1`, with 3.55 µM (active).
The same measure, in the same setting: then `O=C(C(Cc1ccccc1)N1C(=O)C2C3CCC(C3)C2C1=O)N1CCCCC1` (stereo not given), with “inactive”; and `Cc1nc(NS(=O)(=O)c2ccccc2C)c2c3c(sc2n1)CCC3`, with 3.16 µM (active).
Still for that read-out and setting: then `O=C(NCc1ccco1)c1ccc2c(=O)n(-c3ccccc3)c(=S)[nH]c2c1`, with “inactive”; and `NC(N)=[N+]1CCc2ccccc2C1`, with “inactive”.
In the case of `O=C1c2ccc3c4c(ccc(c24)C(=O)N1c1ccc2ccccc2c1)CC3`, the AC50 was 0.794 µM (active).
On the same count and under the same terms, then `N=C(N)c1ccccc1`, with “inactive”; and `O=C1CC(N2CCN(C(c3ccccc3)c3ccccc3)CC2)C(=O)N1Cc1ccc(N2CCCC2=O)cc1` (stereo not given), with “inactive”; and `O=C(c1ccncc1)N1CCC2(CCCN(C(c3ccccc3)c3ccccc3)C2)CC1`, with 0.2 µM (active).
As to `O=C(Nc1ccccc1Cl)c1ccn[nH]1`, the AC50 was 0.794 µM (active).
In the case of `NCCNC(=S)S`, the activity, negative = inhibition was -13.2% [at 2.29 µM] (inactive).
Regarding `COc1ccc(OC)c(NC(=O)[C@H]2CC=CC[C@H]2C(=O)O)c1`, the AC50 entry was “inactive”.
Consider `COC(=O)C/C=C\[C@@H](C)[C@@H](/C=N\OC[C@@H](C)[C@H](OCc1ccccc1)C(C)C)OC`, for which the activity, negative = inhibition was -0.613% [at 11.4 µM] (inactive).
Consider `O=C(NC(C(=O)c1ccccc1)n1cnccc1=O)c1ccccc1` (stereo not given), for which the AC50 entry was “inactive”.
Still for that read-out and setting: then `c1cc2c(cc1C1CCCCC1)c1c3n2CCN[C@H]3CCC1`, with 15.8 µM (active); and `COc1ccc(N2C(=O)CCC(C(=O)Nc3ccccn3)C2c2ccc(OC)c(OC)c2)cc1` (stereo not given), with “inactive”.
On the same count and under the same terms, then `O=C(O)c1c2ccccc2cc2ccccc12`, with 0.2 µM (active); and `O=C(CNC(=O)OCc1ccccc1)NCC(=O)N1CCCC1C(=O)OCc1ccccc1` (stereo not drawn) (Cbz-Gly-Gly-[ξP]-OBn), with “inactive”.
Turning to `CCOc1ccccc1NC(=O)CCC(=O)O`, the AC50 result was “inactive”.
On the same count and under the same terms, then `O=C(c1ccc(Cl)cc1)N1CCN(C(=O)c2ccco2)CC1`, with “inactive”.
For `Clc1ccc(-c2nnc(-c3ccc(Br)cc3)c(N3CCSCC3)n2)cc1`, the AC50 was 1.12 µM (active).
On the same count and under the same terms, then `COc1ccc(CCNC(=O)C2CCN(S(=O)(=O)N3CC(C)CC(C)C3)CC2)cc1OC` (stereo not given), with “inactive”.
Still for that read-out and setting: then `CN1CCN(CCCNC(=O)C2CCN(c3nnc(-n4cccc4)s3)CC2)CC1`, with “inactive”; and `Cn1c(=NC(=O)CCl)sc2ccccc21`, with 2.24 µM (active); and `CC1=C(C#N)C(Nc2ccc(Cl)cn2)(C(F)(F)F)C(=O)N1` (stereo not given), with “inactive”.
The same measure, in the same setting: then `O=C1/C(=C\c2ccccn2)SC(=S)N1Nc1ncc(C(F)(F)F)cc1Cl`, with 8.91 µM (active); and `CCC(=O)Nc1ccccc1C(=O)OCC(=O)c1ccccc1`, with 5.62 µM (active).
As for `O=S1(=O)C=C(N2CCOCC2)c2ccccc21`, the AC50 was 14.1 µM (active).
For the molecule `CN(C)c1ncc2nc(CCc3ccccc3)c(=O)n(Cc3cccs3)c2n1`, the AC50 is 1.58 µM (active).
On the same count and under the same terms, then `CCCC(=O)Nc1nc2n(n1)C(c1ccccc1)CC(=O)N2` (stereo not given), with “inactive”; and `COc1ccc(N2CCN(C(=S)Nc3cc(C)cc(C)c3)CC2)cc1`, with “inactive”.
Still for that read-out and setting: then `COc1ccc(N2CCN(C(=S)Nc3cccc(C)c3)CC2)cc1`, with “inactive”.
Consider `O=C(O)C1CCC(=O)N(C2CC2)C1c1ccccc1` (stereo not given), for which the AC50 entry is “inactive”.
For the molecule `CC/C(=N/Nc1ccccc1)c1cnnc(SC)n1`, the AC50 is 10 µM (active).
The same measure, in the same setting: then `CC1(c2ccccc2)NC(=O)N(CC(=O)NCCC2=CCCCC2)C1=O` (stereo not given), with 11.2 µM (active); and `CCOC(=O)c1c(C)nc2c(c1-c1ccccc1)C(=O)CCC2`, with 0.282 µM (active); and `CN(Cc1cnc2nc(N)nc(N)c2n1)c1ccc(C(=O)N[C@@H](CCC(=O)O)C(=O)O)cc1`, with “inactive”.
Same read-out and setting: then `CC(C)OCCCNC(=O)C1CC(=O)N(C2CCCCCCC2)C1` (stereo not given), with “inactive”.

These data come from PubChem BioAssay AID1851 (National Center for Advancing Translational Sciences (NCATS), 2009).
